# Source: PubChem BioAssay (National Center for Advancing Translational Sciences (NCATS))
# SNCA viab count: GF-AFC viability counterscreen for inhibitors of alpha-synuclein gene (SNCA) expression; HEK-293-SNCA-luc viability, GF-AFC fluorescence, 24 h; Potency, µM (highest dose often 57.1 µM), hits mostly cytotoxic; actives 0.12% (n = 150,000); AID 1671193, 2021; note: nearly all actives have a fitted effect of over 30% in size
#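 Cytotoxicity counterscreen: after 24 h compound treatment of genome-edited SNCA-luciferase HEK-293 cells, live-cell protease substrate GF-AFC read by fluorescence after 30 min; activity scaled between DMSO (0%) and medium-only (-100%), curves Hill-fitted.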
# IP6K1 inhibitor: Primary qHTS assay for small molecule inhibitors of Inositol hexaphosphate kinase 1 (IP6K1) | activity change, % (series mostly up to about 58 µM) | actives 0.81% (n = 140,000) | Inositol hexakisphosphate kinase 1 (Homo sapiens), Q92551 | IP6K1 kinase, ADP-Glo luminescence, 2 h; active compounds read low; in the data active = activity change below about -25%
#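 ADP-Glo luminescence measures ADP made by human IP6K1 during a 2 h RT reaction with ATP/IP6 (mix at 1.3 mM/130 uM); top library doses 57.5 and 19.1 uM final.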
# SNCA expr inh: Primary qHTS assay for inhibitors of alpha-synuclein gene (SNCA) expression; Potency, µM (titrated, usually from 57.2 µM), usual class: inhibitors; actives 0.17% (n = 140,000); HEK-293 SNCA-luciferase knock-in, luminescence, 24 h; AID 1671194, 2021; note: nearly all actives have a fitted effect of over 45% in size
# KDM5B inhibitor: Primary screen for KDM5B Histone Demethylases FDH-coupled qHTS. KDM5B demethylase, FDH-coupled NADH fluorescence (FDH is formaldehyde dehydrogenase). Potency, µM (doses to about 57.7 µM), usual class: inhibitors. Lysine-specific demethylase 5B (Homo sapiens), Q9UGL1. actives 2.6% (n = 220,000). AID 1347165, 2019; note: nearly all actives have a fitted effect of over 70% in size
#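 qHTS format, multiple compound concentrations. Buffer 50 mM HEPES pH 7.5/0.01% Tween-20; 200 nM KDM5BΔAP final; 10 min compound preincubation; substrate-mix levels 12.5 µM peptide, 25 µM α-KG, 0.25 mM NAD⁺; 30 min RT; ΔRFU.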
# Hits are given with their value; – = inactive; ? = inconclusive; · = not tested or not shown; ! = a repeat was not active; [ ] = remark or other dose. Rows were chosen to be rich in hits. Some 2.8% of all compounds tested hit in one or more screens of this group. Unless noted, calls come from the whole dose curve; as a rule, active = well fitted curve in the direction sought with a large enough effect; inconclusive = small, poorly fitted or top-dose-only effect, or another doubt; inactive = no such curve, though single readings can be large; an effect the other way counts as inactive or inconclusive.
SMILES,SNCA viab count,IP6K1 inhibitor,SNCA expr inh,KDM5B inhibitor
COc1ccc(-c2nc(CS(=O)CC(=O)NCc3ccccc3Cl)c(C)o2)cc1 (stereo unspecified),·,·,·,–
CC(C)C(=O)N1CC(=O)N(C2CCCCC2)CC(OCc2ccccc2)C1 (stereo unspecified),–,–,–,–
O=C(N[C@@H]1C[C@H](Cn2cc(CN3CCS(=O)(=O)CC3)nn2)[C@@H](O)[C@H]1O)c1cncnc1,–,–,–,14µM
COc1ccc(NC(=O)C2(C)CCc3cnc(NCc4ccccc4)nc32)cn1 (stereo unspecified),?,–,–,40µM
COc1cc(-c2cc(OC)c3c(C)oc(C)c3c(=O)c2)ccc1OC(=O)c1ccc(C)cc1,–,–,–,?
Fc1ccccc1-c1cnc2n[nH]c(-c3ccccc3)c2n1,–,–,?,32µM
Cc1ccc2c(n1)N(C)[C@H](CO)CCN(Cc1ccc(C#N)cc1)C2,–,–,–,?
Cc1cc(C(=O)NCC(F)(F)F)c2c(C3CCCN3)noc2n1 (stereo unspecified),–,–,–,50µM
CC(NC(=O)c1ccc2nccn2c1)c1ccccc1-n1cccn1 (stereo unspecified),–,–,–,?
COc1ccc(CCN(Cc2ccncc2)C(=O)CC2COCCN2)cc1 (stereo unspecified),–,–,–,?
O=C(Cc1ccc(F)cc1)N1CCC(C(=O)N2CCC(N3Cc4ccccc4C3=O)CC2)CC1,–,–,–,·
COC(=O)/C(C#N)=C/c1cc(Br)c(OC)cc1OC,·,·,·,–
Cc1onc(-c2ccccc2)c1C(=O)Nc1ccc(NC(=O)c2c(-c3ccccc3)noc2C)cc1,·,·,·,–
CN(C)c1cccc(NC(=O)c2ccc3c(c2)NC(C)(COc2ccccc2)CO3)c1 (stereo unspecified),–,–,?,32µM
CCN(Cc1ccncc1)C(=O)c1cc(-c2cnn(CC)c2)nc2cc(C)ccc12,–,–,–,28µM
COc1ccc(C(=O)NCc2nnc3ccc(-c4ccc(Cl)cc4)nn23)c(C)c1,–,–,–,25µM
COc1ccc(-c2ccc3nnc(CNC(=O)CCc4cccc(OC)c4)n3n2)cc1,–,–,–,?
c1ccc(-c2n[nH]c(C3CCCCN3)n2)cc1 (stereo unspecified),–,–,–,–
Cc1cccc(NC(=O)N2CCc3c(c4ccccc4n3C)C2)c1C,–,–,–,22µM
COc1ccc(-c2cc(-c3c(C)noc3C)cc3c2C(=O)N(C)C3)cn1,–,–,–,32µM
COc1ccc(CN2Cc3[nH]cnc3C[C@H]2c2nc(-c3ccncc3)no2)cc1,–,–,–,28µM
Cc1ccc2c(c1)OC(c1ccc3c(c1)OCCO3)CC2=O (stereo unspecified),·,·,·,–
CC(C)c1ccc(C(=O)N[C@H](C2CCNCC2)C2CC(O)C2)c(=O)n1C (stereo partly specified),–,–,?,25µM
Cc1cn2nc(C(=O)NCc3ccc(C(F)(F)F)cc3)cc2c(N2CCCC2)n1,–,–,–,28µM
COc1ccc(NC(=O)c2ccc3c(c2)NC(C)(COc2ccccc2)CO3)cn1 (stereo unspecified),–,–,?,32µM
SMILES,SNCA viab count,IP6K1 inhibitor,SNCA expr inh,KDM5B inhibitor
CCOc1cc2c(cn1)NCCN(Cc1ccc3[nH]ccc3c1)C2,–,–,–,28.2µM
O=C(c1cc(-c2ccc(O)cc2)n[nH]1)N1CCCC(CCc2ccc(F)cc2)C1 (stereo unspecified),–,–,?,–
Cc1ccc(-c2ccc3nnc(CNC(=O)c4ccco4)n3n2)cc1C,–,–,–,22µM
Clc1ccccc1CSCc1ccc(-c2nc(-c3ccncc3)no2)o1,·,·,·,–
Cc1ccc(-c2ccc3nnc(CNC(=O)c4ccc(C)cc4C)n3n2)cc1,–,–,–,13µM
CN(C)CCCNC(=O)c1ccc2c(c1)N(S(C)(=O)=O)CC2,–,–,–,?
Cc1noc(C)c1-c1cnc(Nc2ccc(F)c(Cl)c2)c2c1CCO2,–,–,–,17.8µM
O=C(NC1CCCCC1)C1(c2cccc(F)c2)CCC1,·,·,·,–
NC1CCC(n2cc(C(=O)NCc3ccccc3-n3cccn3)nn2)CC1 (stereo unspecified),–,–,–,–
Cn1cccc1CN1CCC2(CC1)CC(=O)c1ccccc1O2,–,–,–,25µM
c1ccc2c(-c3nc4ccncc4[nH]3)c[nH]c2c1,–,–,–,40µM!
CCc1noc(-c2ccn3c(CNC(=O)c4cccc(F)c4)nnc3c2)n1,–,–,–,–
O=C(C1CN(C(=O)c2ccc(F)cc2F)c2ccccc2O1)N1CCOCC1 (stereo unspecified),·,·,·,–
COc1ccc(-c2cc(C(=O)Oc3cccc(C)c3)c3ccccc3n2)cc1,–,–,–,?
Cc1cc2c(-c3cccc(O)c3)nc(-c3c(C)noc3C)cc2[nH]1,–,–,–,–
CCC(CC)C(=O)NC[C@H]1O[C@@H](CC(=O)N2CCN(c3ccccn3)CC2)[C@H](O)[C@@H]1O,–,–,–,32µM
CCOC(=O)C1(Cc2ccc(Cl)cc2)CCN(C(=O)c2cc(C)oc2C)CC1,?,–,–,32µM
O=C(c1cc(-c2ccc(F)cc2)c2nncn2n1)N1CCOCC1,–,–,–,·
O=C(NC(Cc1ccccc1)C(=O)N1CCN(c2ncccn2)CC1)c1ccccc1 (stereo unspecified),·,·,·,–
O=C(c1ccnc2[nH]ccc12)N1CCOCC1,–,–,–,126µM
O=C(NC1CCCN(c2ccc3nnc(C4CC4)n3n2)C1)c1cccnc1 (stereo unspecified),·,–,·,·
COc1ccc(-c2cc3c(=O)n(CCNC(=O)Cc4ccc(C)cc4)ccn3n2)cc1,–,–,–,20µM
COc1ccc(-c2nc3nccc(-c4ccsc4)n3n2)c(OC)c1,–,–,–,18µM
CC1(C(=O)NC2CCOCC2)CN(Cc2ccccc2)Cc2ccc(Nc3ccccc3)nc21 (stereo unspecified),?,–,–,28µM
CC(=O)c1sc(-c2ccc(F)cc2)nc1C,·,·,·,–
SMILES,SNCA viab count,IP6K1 inhibitor,SNCA expr inh,KDM5B inhibitor
O=C(NCCc1ccc(Cl)cc1)c1nc(-c2ccsc2)c2ccccn12,–,–,–,22µM
CN(C)c1cccc(C(=O)NCCC2CCN(C(=O)Nc3cc(F)cc(F)c3)CC2)c1,–,–,–,31.6µM
CCOC(=O)CCCOc1cccn2c(=O)c(-c3cc(C)n(-c4ccc(Cl)cc4)n3)c(C)nc12,–,–,–,25µM
O=C(Cc1cccs1)NC1CCN(c2cc(C(F)(F)F)ncn2)CC1,–,–,–,–
CCOC(=O)COc1ccc([N+](=O)[O-])cc1-c1ccnc2cc(-c3ccc(C)cc3)nn12,–,–,–,–
Cc1ccc(-c2ccc3nnc(CNC(=O)c4ccc(F)c(F)c4)n3n2)cc1,–,–,–,28µM
